This is a sample that favours compounds with a hit; in the whole collection about 2% have one here.
IL2 activator = IL-2 activation. 0.065% of 360,000 active. AID 652025. IL-2 activation reporter assay, cell-based qHTS; stimulated with anti-CD3/CD4/CD28 beads; in transgenic mouse T cells. activation, % (series mostly up to about 46 µM); in the data active = activation above about 50%; inconclusive = mostly about 30% to 49%; also: 0% is about no effect
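Quantitative HTS in unstimulated transgenic mouse T cells, with memory T cells as non-tolerant control and PMA/ionomycin as tolerance-bypass control. Compound pretreatment lasted 60 minutes before 18 h bead stimulation; EGFP/DsRed fluorescence read.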
PKM2 act = increases activity of human pyruvate kinase M2 | P14618 | purified PKM2, Kinase-Glo ATP luminescence, activation; response scale: 0% is enzyme alone, no compound | Potency, µM (series often up to 57.5 µM), without a hit: at the highest dose activation, most hits filed as activators | 0.34% of 260,000 active | AID 1631; also: potency is read from the fitted curve at half-maximal effect; % is scaled to controls: 0 for no effect and ±100 for the full control effect; nearly all actives have a fitted effect of over 55% in size
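Kinase-Glo luminescence reports ATP generated from ADP (0.1 mM) and PEP (0.5 mM) by purified hPK-M2 after 1 h at room temperature, pH 7.2 imidazole buffer; intermediate enzyme activity allows detecting inhibitors and activators.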
NPSR antagonist = neuropeptide S receptor (human) antagonism, cAMP | Q6W5P4 | CHO-NPSR cells, cAMP TR-FRET, antagonist mode | Potency, µM (series often up to 38.3 µM), for inactives: at the highest dose activity change, negative = inhibition, actives largely listed as inhibitors | 1% of 220,000 active | AID 1461; also: potency is read from the fitted curve at half-maximal effect; % is scaled to controls: 0 for no effect and ±100 for the full control effect; nearly all actives have a fitted effect of over 50% in size
ClpP mod = qHTS Assay for Activators of ClpP. purified B. subtilis ClpP, FRET peptide cleavage, 20 min. Potency, µM (series often up to 57.5 µM), for inactives: at the top dose activity change, negative = active. 1.9% of 340,000 active; active = well fitted falling curve with a large enough effect; inconclusive = small, poorly fitted or top-dose-only effect; inactive = no such curve, though single readings can be large or run the other way; also: potency is read from the fitted curve at half-maximal effect; the source files actives as falling curves though it sought activators and does not explain the sign; nearly all actives have a fitted effect of over 65% in size
Target sequence (P80244 whole entry, looked up): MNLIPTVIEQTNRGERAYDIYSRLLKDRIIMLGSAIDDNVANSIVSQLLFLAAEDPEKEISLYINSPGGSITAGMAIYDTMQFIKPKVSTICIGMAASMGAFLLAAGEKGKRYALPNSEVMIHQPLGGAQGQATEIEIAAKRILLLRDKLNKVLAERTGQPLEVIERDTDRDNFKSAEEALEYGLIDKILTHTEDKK
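Buffer: 100 mM Tris/HCl pH8, 100 mM KCl, 0.05% low protease BSA, 2.5% glycerol, 0.01% Tween-20. ClpP 10 microg/mL final; 20 min RT; delta FRET normalized to ADEP and DMSO controls.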
ClpP validation = inhibits B. subtilis ClpP protease, hit validation | shares compounds with ClpP mod | purified B. subtilis ClpP, FRET-FV substrate cleavage, 20 min | Potency, µM (titrated, usually from 57.5 µM), inactives show at the top dose activity change, negative = inhibition, hits mostly inhibitors | 40% of 470 active; also: potency is read from the fitted curve at half-maximal effect; % is scaled to controls: 0 for no effect and ±100 for the full control effect; nearly all actives have a fitted effect of over 70% in size
An asterisk follows results filed as active; ? = inconclusive; . = not tested or not shown; [ ] = dose if it differs, or a comment. Unless noted, calls follow the shape of the dose curve; as a rule, active = well fitted curve in the direction sought with a large enough effect; inconclusive = small, poorly fitted or top-dose-only effect, or another doubt; inactive = no such curve, though single readings can be large; an effect the other way counts as inactive or inconclusive.

SMILES	IL2 activator	PKM2 act	NPSR antagonist	ClpP mod	ClpP validation
O=C(CSc1nc2nc(-c3cccs3)cc(C(F)(F)F)c2c(=O)[nH]1)C(F)(F)F	-2	.	.	4%	.
CN(C)S(=O)(=O)Oc1ccc(Cl)cc1C(=O)Nc1cccc(C(F)(F)F)c1	1	2%	-21%[46.1 µM]	0%	.
COCCCNC(=S)Nc1cc2oc3ccccc3c2cc1OC	-3	-2%	.	-24%	.
CCOc1ccc(C2C=C(c3ccc(C)cc3)Nc3nnnn32)cc1 (stereo not drawn)	21	2%	-17%[46.1 µM]	10µM*	-11%
Cn1c(=O)n(C)c2cc(NS(=O)(=O)c3ccc(C(C)(C)C)cc3)c(NCc3ccccc3)cc21	.	.	.	3.5µM*	22µM*
O=c1oc2ccccc2cc1-c1nc(-c2cccc(Cl)c2)cs1	.	.	.	4.5µM*	?
c1ccc2c(N3CCOCC3)nc(N3CCOCC3)nc2c1	0	-2%	-5%[46.1 µM]	3.2µM*	24µM*
CN(C)S(=O)(=O)Oc1ccccc1C(=O)Nc1cccc(C(F)(F)F)c1	0	-1%	-5%[46.1 µM]	86%	1%
c1cnn(Cc2cnc(N3CCOCC3)s2)c1	1	-1%	7%	.	.
Cc1ccc(Cn2ncc(Cl)c(Cl)c2=O)cc1	-7	7%	-47%	40%	.
Cc1ccc(NC(=O)c2oc3ccccc3c2NC(=O)Cc2ccccc2)cc1	.	.	.	145%	?
O=C(CSc1nnc(-c2cccnc2)s1)Nc1cccc(C(=O)O)c1	0	-13%	-27%[46.1 µM]	-4%	.
O=C(CCCc1ccccc1)NC1CC(=O)N(c2cccc(F)c2)C1 (stereo not drawn)	.	.	.	1%	.
Cc1oc(-c2ccccc2)nc1CS(=O)CC(=O)NC1CCCCCC1 (stereo not drawn)	1	.	.	-10%	.
Cc1cc2oc(=O)cc(CN(C)Cc3ccccc3)c2cc1C	0	.	.	-5%	.
